Results as given in PubChem BioAssay AID1159580 (chemical genetic matrix, 2015).
Among all 5,500 compounds or so, about 2,000 (36%) were called active. About 18% were inconclusive and are not listed. Rule as the data show it: active = normalized growth mostly below about 0.91 (no sharp cut-off); inconclusive = no clear call, values can overlap the other calls; inactive = mostly above about 0.92. Some of the results follow.

Assay: chemical genetic growth profiling, strain panel (AID 1159580);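 also: tested at 20 µM; growth read once vehicle control cultures reached saturation at 30 °C; 1 = growth at the plate median or of vehicle wells; lower values mean less growth of the strain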
Settings: growth OD

Measured: normalized growth

C[C@]12C=CC(=O)C=C1CCC1C2C(=O)C[C@@]2(C)C1CC[C@]2(O)C(=O)CO (stereo partly specified)
inactive: S. cerevisiae deletion strains, locus YJR075W, strain HOC1, stronger effect = lower value 0.985 | S. cerevisiae deletion strains, locus YKL009W, strain mrt4, stronger effect = lower value 0.979 | S. cerevisiae deletion strains, locus YKL068W, stronger effect = lower value 0.989 | S. cerevisiae deletion strains, locus YKL085W, strain MDH1 (second series), stronger effect = lower value 0.998 | S. cerevisiae deletion strains, locus YKL085W, strain MDH1, stronger effect = lower value 0.998 | S. cerevisiae deletion strains, locus YKL160W, strain elf1, stronger effect = lower value 0.97 | S. cerevisiae deletion strains, locus YKL190W, strain CNB1, stronger effect = lower value 0.989 | S. cerevisiae deletion strains, locus YKR001C, strain vps1, stronger effect = lower value 0.995 | S. cerevisiae deletion strains, locus YKR026C, strain gcn3, stronger effect = lower value 0.997 | S. cerevisiae deletion strains, locus YKR091W, strain srl3, stronger effect = lower value 0.997 | S. cerevisiae deletion strains, locus YLL001W, strain dnm1, stronger effect = lower value 0.955 | S. cerevisiae deletion strains, locus YLL026W, stronger effect = lower value 0.986 | S. cerevisiae deletion strains, locus YLL041C, strain sdh2, stronger effect = lower value 0.994 | S. cerevisiae deletion strains, locus YLR027C, strain aat2, stronger effect = lower value 0.978 | S. cerevisiae deletion strains, locus YLR039C, strain RIC1, stronger effect = lower value 0.993 | S. cerevisiae deletion strains, locus YLR058C, strain SHM2, stronger effect = lower value 0.978 | S. cerevisiae deletion strains, locus YLR102C, strain apc9, stronger effect = lower value 0.99 | S. cerevisiae deletion strains, locus YLR113W, strain HOG1, stronger effect = lower value 1.03 | S. cerevisiae deletion strains, locus YLR221C, strain rsa3, stronger effect = lower value 1.01 | S. cerevisiae deletion strains, locus YLR258W, strain gsy2, stronger effect = lower value 1.02 | S. cerevisiae deletion strains, locus YLR262C, strain YPT6 (second series), stronger effect = lower value 0.986 | S. cerevisiae deletion strains, locus YLR262C, strain YPT6, stronger effect = lower value 0.968 | S. cerevisiae deletion strains, locus YLR268W, strain sec22, stronger effect = lower value 1.05 | S. cerevisiae deletion strains, locus YLR320W, strain mms22, stronger effect = lower value 0.985 | S. cerevisiae deletion strains, locus YLR330W, strain CHS5, stronger effect = lower value 0.998 | S. cerevisiae deletion strains, locus YLR342W, strain FKS1 (second series), stronger effect = lower value 1.01 | S. cerevisiae deletion strains, locus YLR342W, strain FKS1, stronger effect = lower value 0.978 | S. cerevisiae deletion strains, locus YLR357W, strain rsc2, stronger effect = lower value 0.992 | S. cerevisiae deletion strains, locus YLR370C, strain arc18, stronger effect = lower value 0.994 | S. cerevisiae deletion strains, locus YLR371W, strain rom2, stronger effect = lower value 0.974 | S. cerevisiae deletion strains, locus YLR384C, strain iki3, stronger effect = lower value 0.985 | S. cerevisiae deletion strains, locus YLR418C, strain cdc73, stronger effect = lower value 0.985 | S. cerevisiae deletion strains, locus YML016C, strain PPZ1, stronger effect = lower value 0.991 | S. cerevisiae deletion strains, locus YML032C, strain rad52, stronger effect = lower value 1.01 | S. cerevisiae deletion strains, locus YML120C, strain ndi1, stronger effect = lower value 0.986 | S. cerevisiae deletion strains, locus YML124C, strain tub3, stronger effect = lower value 0.983 | S. cerevisiae deletion strains, locus YMR058W, strain fet3, stronger effect = lower value 0.996 | S. cerevisiae deletion strains, locus YMR078C, strain ctf18, stronger effect = lower value 0.979 | S. cerevisiae deletion strains, locus YMR125W, strain sto1, stronger effect = lower value 0.987 | S. cerevisiae deletion strains, locus YMR129W, stronger effect = lower value 1 | S. cerevisiae deletion strains, locus YMR205C, strain PFK2, stronger effect = lower value 0.988 | S. cerevisiae deletion strains, locus YMR223W, strain ubp8, stronger effect = lower value 0.963 | S. cerevisiae deletion strains, locus YMR231W, strain pep5, stronger effect = lower value 1.02 | S. cerevisiae deletion strains, locus YMR263W, strain SAP30, stronger effect = lower value 0.992 | S. cerevisiae deletion strains, locus YMR307W, strain GAS1, stronger effect = lower value 0.991 | S. cerevisiae deletion strains, locus YNL067W, strain RPL9B, stronger effect = lower value 0.992 | S. cerevisiae deletion strains, locus YNL071W, strain lat1, stronger effect = lower value 1.01 | S. cerevisiae deletion strains, locus YNL153C, strain GIM3, stronger effect = lower value 0.99 | S. cerevisiae deletion strains, locus YNL183C, strain NPR1, stronger effect = lower value 0.986 | S. cerevisiae deletion strains, locus YNL209W, strain ssb2, stronger effect = lower value 1.01 | S. cerevisiae deletion strains, locus YNL233W, strain BNI4, stronger effect = lower value 0.997 | S. cerevisiae deletion strains, locus YNL248C, strain rpa49, stronger effect = lower value 1 | S. cerevisiae deletion strains, locus YNL250W, strain rad50, stronger effect = lower value 0.981 | S. cerevisiae deletion strains, locus YNL271C, strain bni1, stronger effect = lower value 0.999 | S. cerevisiae deletion strains, locus YNL298W, strain CLA4, stronger effect = lower value 0.982 | S. cerevisiae deletion strains, locus YNL307C, strain MCK1, stronger effect = lower value 0.998 | S. cerevisiae deletion strains, locus YNL322C, strain KRE1 (second series), stronger effect = lower value 0.998 | S. cerevisiae deletion strains, locus YNL322C, strain KRE1, stronger effect = lower value 0.994 | S. cerevisiae deletion strains, locus YNR049C, strain mso1, stronger effect = lower value 0.999 | S. cerevisiae deletion strains, locus YNR052C, strain pop2, stronger effect = lower value 0.995 | S. cerevisiae deletion strains, locus YOL006C, strain TOP1, stronger effect = lower value 0.938 | S. cerevisiae deletion strains, locus YOL012C, strain htz1 0.891 | S. cerevisiae deletion strains, locus YOL147C, strain pex11, stronger effect = lower value 0.999 | S. cerevisiae deletion strains, locus YOR001W, strain rrp6, stronger effect = lower value 0.976 | S. cerevisiae deletion strains, locus YOR061W, strain CKA2, stronger effect = lower value 0.963 | S. cerevisiae deletion strains, locus YOR069W, strain VPS5, stronger effect = lower value 0.997 | S. cerevisiae deletion strains, locus YOR070C, strain gyp1, stronger effect = lower value 1.01 | S. cerevisiae deletion strains, locus YOR080W, strain dia2, stronger effect = lower value 0.992 | S. cerevisiae deletion strains, locus YOR083W, strain WHI5, stronger effect = lower value 0.964 | S. cerevisiae deletion strains, locus YOR106W, strain vam3, stronger effect = lower value 0.993 | S. cerevisiae deletion strains, locus YOR136W, strain idh2, stronger effect = lower value 0.982 | S. cerevisiae deletion strains, locus YOR144C, strain elg1, stronger effect = lower value 0.985 | S. cerevisiae deletion strains, locus YOR184W, strain ser1, stronger effect = lower value 0.973 | S. cerevisiae deletion strains, locus YOR231W, strain MKK1, stronger effect = lower value 1.01 | S. cerevisiae deletion strains, locus YOR265W, strain rbl2, stronger effect = lower value 0.993 | S. cerevisiae deletion strains, locus YOR270C, strain vph1, stronger effect = lower value 1.02 | S. cerevisiae deletion strains, locus YOR290C, strain snf2, stronger effect = lower value 1.03 | S. cerevisiae deletion strains, locus YOR316C, strain cot1, stronger effect = lower value 0.985 | S. cerevisiae deletion strains, locus YPL051W, strain arl3, stronger effect = lower value 0.989 | S. cerevisiae deletion strains, locus YPL055C, strain LGE1, stronger effect = lower value 0.94 | S. cerevisiae deletion strains, locus YPL078C, strain atp4, stronger effect = lower value 0.955 | S. cerevisiae deletion strains, locus YPL106C, strain sse1, stronger effect = lower value 1.01 | S. cerevisiae deletion strains, locus YPL240C, strain hsp82, stronger effect = lower value 0.987 | S. cerevisiae deletion strains, locus YPL241C, strain CIN2, stronger effect = lower value 0.997 | S. cerevisiae deletion strains, locus YPL256C, strain CLN2, stronger effect = lower value 1.05 | S. cerevisiae deletion strains, locus YPR119W, strain clb2, stronger effect = lower value 0.982 | S. cerevisiae deletion strains, locus YPR141C, strain kar3, stronger effect = lower value 0.98 | S. cerevisiae deletion strains, locus YPR163C, strain tif3, stronger effect = lower value 0.986 | S. cerevisiae deletion strains, locus YPR167C, strain met16, stronger effect = lower value 0.996 | S. cerevisiae deletion strains, strain wtn01, stronger effect = lower value 0.992 | S. cerevisiae strains, strain wild type, stronger effect = lower value 0.986
